# This is a sample that favours compounds with a hit; in the whole collection about 4% have one here.
# RecA splice inh = blocks M. tuberculosis RecA intein splicing; AID 2221; P9WHJ3; inhibition, % (test concentration not listed); cell-free RecA intein splicing, fluorescence; 0.75% of 290,000 active; in the data active means inhibition above about 30%; inconclusive means no clear call, values can overlap the other calls;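 further: 0% = vehicle wells and 100% = reference inhibitor control wells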
# Mtb FBA inh = inhibitors of M. tuberculosis fructose-bisphosphate aldolase. P9WQA3. purified M. tuberculosis FBA, fluorescence read-out. inhibition, % at 1 µM. 2.3% of 360,000 active. AID 588726; in the data active means inhibition above about 27%;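 further: 0% = vehicle and 100% = reference inhibitor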
# GDH-TPI counter-1 = inhibits GDH-TPI coupling enzymes, artifact for Mtb FBA screen | GDH-TPI coupled enzyme counterscreen, NADH absorbance | inhibition, % at 4.8 µM | 1.2% of 360,000 active | AID 588335; in the data active means inhibition above about 30%;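 further: 0% = DMSO wells and 100% = wells lacking the enzyme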
# Mtb bLac sens = beta-lactam sensitization of Mtb H37Rv; M. tuberculosis H37Rv growth with meropenem, percent inhibition; inhibition, % at 25 µM; 0.27% of 330,000 active;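 further: growth measured after seven days incubation then overnight dye step; 0% = bacteria only wells and 100% = bacteria with antibiotic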
# UGM FP inh = blocks M. tuberculosis UGM enzyme; P9WIQ1; purified UGM, fluorescence polarization probe displacement; inhibition, % at 10 µM; 0.06% of 320,000 active; AID 504406; in the data active means inhibition above about 10%, passing the limit was not always enough; inconclusive means no clear call, values can overlap the other calls
# Rv3671c inh = Rv3671c (M. tuberculosis) protease inhibition. P9WHR9. inhibition, % at 5.96 µM. 0.048% of 320,000 active. AID 2606; in the data active means inhibition above about 38%;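 further: extracellular domain of Rv3671c used as enzyme; 0% = enzyme with DMSO and 100% = no enzyme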
# Target sequence (P9WHR9 whole entry, looked up, the tested form may be a part): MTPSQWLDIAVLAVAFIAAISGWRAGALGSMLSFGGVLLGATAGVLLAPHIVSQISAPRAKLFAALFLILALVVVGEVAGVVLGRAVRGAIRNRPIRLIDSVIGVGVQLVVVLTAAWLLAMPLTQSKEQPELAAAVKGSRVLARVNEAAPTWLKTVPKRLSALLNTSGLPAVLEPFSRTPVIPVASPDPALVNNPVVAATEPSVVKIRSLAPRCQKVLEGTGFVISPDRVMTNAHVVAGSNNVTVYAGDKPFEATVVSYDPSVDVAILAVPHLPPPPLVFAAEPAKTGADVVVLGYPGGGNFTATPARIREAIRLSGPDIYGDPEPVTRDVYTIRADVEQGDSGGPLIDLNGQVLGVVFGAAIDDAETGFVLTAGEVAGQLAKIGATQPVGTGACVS
# Mtb FBA inh conf = Mtb FBA inhibition, confirmed | AID 651616 | shares compounds with Mtb FBA inh | inhibition, % at 1 µM | 78% of 5,600 active | purified M. tuberculosis FBA, fluorescence read-out; in the data active means inhibition above about 27%;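 further: 0% = vehicle wells and 100% = reference inhibitor wells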
# GDH-TPI counter-2 = GDH-TPI inhibition counter-screen for FBA inhibitors | shares compounds with Mtb FBA inh | GDH-TPI coupled enzyme counterscreen, fluorescence | inhibition, % at 1 µM | 81% of 5,600 active; in the data active means inhibition above about 10%
# GDH-TPI DR = GDH-TPI dose response counter-screen for Mtb FBA | shares compounds with Mtb FBA inh | GDH-TPI coupled enzyme assay, fluorescence, artifact counterscreen | IC50, µM | 79% of 170 active | AID 652145
# Active calls of the source: *; ? = inconclusive; . = no result shown; + = active, no number. Unless noted, how the calls were made is not given here.
SMILES,RecA splice inh,Mtb FBA inh,GDH-TPI counter-1,Mtb bLac sens,UGM FP inh,Rv3671c inh,Mtb FBA inh conf,GDH-TPI counter-2,others
COc1ccc2oc(C(=O)NCCN3CCOCC3)c(C)c2c1OC,-2,102*,11,-23,1,-2,+,186*,
CCOc1ccc(NC(=O)CN(C)C(=O)c2cc(-c3ccc(OC)cc3)nc3ccccc23)cc1OCC,2,28*,9,-7,.,8,51*,39*,
CC(=O)c1c(C)[nH]c(C(=O)OC(C)C(=O)NC2CCCCC2)c1C (stereo not given),.,-1,4,.,.,.,.,.,
COc1ccc2nc3n(c(=O)c2c1)-c1cc(Cl)ccc1C(=O)NC3Cc1ccccc1 (stereo not given),.,.,.,4,-3,0,.,.,
Cc1cc(C)n2cc(CSc3ncccc3C(=O)O)nc2n1,-1,82*,1,-5,7,-4,199*,179*,
COc1ccc(-c2cc(-c3ccccc3)c(C#N)c(SCC(=O)O)n2)cc1,4,47*,17,1,2,1,19,10,GDH-TPI DR=2.5*
CCc1c(C)nc2c(-c3ccccc3)c[nH]n2c1=O,0,33*,6,89,0,0,15,9,GDH-TPI DR=8.1*
CS(=O)(=O)N(Cc1ccccc1)c1ccc(C(=O)Nc2ccccc2C(=O)O)cc1,1,5,7,-5,-2,-4,.,.,
COc1ccc2c(C)cc3n[nH]c(=S)n3c2c1,-3,37*,28,-4,1,-1,33*,21*,
Cc1cccn2c(=O)c(C=Nc3ccccc3)c(NCCO)nc12,-12,39*,22,-8,2,1,7,-2,
O=C(/C(=C/c1ccc(Cl)cc1)c1nc2ccccc2[nH]1)c1ccccc1,0,-1,17,7,-1,-14,.,.,
O=C(O)CNc1ccccc1C(=O)O,1,58*,7,3,0,-13,-5,-4,
CC(C)NC(=O)c1cc(-c2cccs2)nc2ccccc12,-3,71*,1,-4,-1,-3,145*,113*,
CC(=O)c1cc(F)c(N2CCN(C(=O)COc3ccccc3F)CC2)cc1C,-3,38*,7,6,-2,4,9,6,
N#Cc1c(N)nc2c(c1-c1ccccc1)CCC2,.,61*,11,2,1,-2,119*,91*,
CCNC(=S)Nc1cc2oc3ccccc3c2cc1OC,-2,31*,7,84,1,2,4,5,
Cc1ccc(S(=O)(=O)N2CCC(C(=O)Nc3cc(C(F)(F)F)ccc3N3CCOCC3)CC2)cc1C,-2,-3,3,-5,-1,4,.,.,
CCNC(=O)CN(c1ccc(Oc2ccccc2)cc1)S(=O)(=O)c1ccccc1,-1,2,0,0,0,1,.,.,
OC[C@@H]1CN(Cc2ccccc2)C[C@H](n2cnc3c(NC4CCCC4)ncnc32)O1,.,2,4,.,.,.,.,.,
Cc1ccc(-c2cc(-c3ccccc3)nc(Cl)n2)cc1,2,5,2,93,1,-10,.,.,
CN1CCN(CCCNC(=O)c2cc3c(-c4ccc(Cl)cc4)nn(C)c3s2)CC1,0,28*,13,70,.,-17,62*,57*,
CCCCNc1c(-c2ccc(OC)c(SC3CCCCC3)c2)nc2ccc(C)cn12,.,36*,25,89,.,11,+,161*,
CNc1nc(-c2cccs2)cc(C(F)(F)F)c1C#N,.,58*,-2,2,0,-4,78*,54*,
CC1CCCCC1NC(=O)COC(=O)c1ccc2ncsc2c1 (stereo not given),.,-3,-3,0,0,-5,.,.,
COc1ccc(C(=O)C2CCCN(C(=O)c3cc(C4CC4)[nH]n3)C2)c(C)c1 (stereo not given),2,-1,-1,4,-1,-2,.,.,
SMILES,RecA splice inh,Mtb FBA inh,GDH-TPI counter-1,Mtb bLac sens,UGM FP inh,Rv3671c inh,Mtb FBA inh conf,GDH-TPI counter-2,others
CCN(Cc1cccc(F)c1)C(=O)c1ccc2ccccc2n1,-1,2,9,5,-1,4,.,.,
Cc1ccc(NCC(=O)c2ccccc2)cc1Cl,-1,1,2,96,0,-2,.,.,
CC1(C)Cc2c(c(-c3ccco3)nc3sc4c(NCCO)ncnc4c23)CO1,-2,44*,30,0,-3,-6,135*,101*,
CCSc1nc2c(c(=O)[nH]1)C(c1ccc(C)cc1)C1=C(CCCC1=O)N2 (stereo not given),-2,29*,6,-8,1,3,148*,126*,
CCN(CC)c1ccc2c(O)cc(=O)oc2c1,-2,22,23,-3,0,13,.,.,
Cc1cccn2c(=O)c3cc(C(=O)NC4CCCC4)sc3nc12,-30,91*,17,7,-1,2,66*,51*,
Nc1nc2c(ncn2[C@@H]2O[C@H](CNS(=O)(=O)C3CC3)[C@@H](O)[C@H]2O)c(=O)[nH]1,.,4,.,.,.,.,.,.,
CC(C)OCCCNC(=O)c1c(N)n(/N=C/c2ccccn2)c2nc3ccccc3nc12,2,1,13,3,1,-14,.,.,
CCOCCCNC(=S)NCCCNc1nc2c(C)cc(C)cc2cc1C#N,.,38*,6,.,.,.,+,147*,
Cc1ccc(COC(=O)c2nn(-c3ccccc3)nc2N)cc1,-1,86*,1,-8,3,-15,3,-4,
Cc1cc(=O)oc2cc(OCCCC[n+]3ccccc3)ccc12,0,35*,15,-8,-1,-1,169*,+,
CCOCCCNC(=S)NCCNc1nc2c(C)cccc2cc1C#N,-12,57*,13,0,-3,0,33*,29*,
CSc1nc(O)c(Nc2ccccc2)c(=O)[nH]1,.,0,1,.,.,.,.,.,
O=C(NN=Cc1ccc(O)cc1O)c1ccccc1NS(=O)(=O)c1cccs1,.,41*,6,0,2,19,-3,-1,
Cc1cccn2cc(-c3ccc(Cl)cc3)nc12,.,20,6,16,0,8,.,.,
CC(OC(=O)CCCN=C1NS(=O)(=O)c2ccccc21)C(=O)Nc1ccccc1[N+](=O)[O-] (stereo not given),-3,-2,1,-3,-1,4,.,.,
c1ccc(C[n+]2cccc3c4ccccc4ccc32)cc1,-2,40*,6,-8,-1,6,+,+,
CN(C)c1ccc(/C=C(/C(=O)c2ccc(Cl)cc2Cl)n2cncn2)cc1,2,-41,-7,-5,.,-3,.,.,
CC(=O)NC(CCc1ccc(Cl)c(Cl)c1)c1cccc(O)c(=O)c1 (stereo not given),.,0,12,.,.,.,.,.,
